# Measured values as given in PubChem BioAssay (NCATS).
# Inconclusive results are not listed. Where a call stands in place of a potency, no number is given. The source made the active and inactive calls. Calls follow the shape of the dose curve; as a rule, active = well fitted inhibition curve with a large enough effect; inconclusive = small, poorly fitted or top-dose-only effect; inactive = flat fitted curve, though single readings scatter.
# Molecular target: Calcium and integrin-binding protein 1 (Homo sapiens) (UniProt Q99828)
# Sequence (Q99828 whole entry, looked up): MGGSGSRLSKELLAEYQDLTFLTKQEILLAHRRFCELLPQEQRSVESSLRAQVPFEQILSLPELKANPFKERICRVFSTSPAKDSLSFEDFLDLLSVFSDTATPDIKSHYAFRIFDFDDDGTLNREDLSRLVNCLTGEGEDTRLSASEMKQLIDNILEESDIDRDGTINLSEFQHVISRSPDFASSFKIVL
# Experiment: Primary qHTS for Identification of Calcium Integrin Binding Protein 1 (CIB1) Competitor (AID 1508620); also: top concentration of the series differs between compounds
# Conditions: CIB1-GST / FITC-alphaIIb peptide fluorescence polarization; series mostly up to 114 µM
# Procedure, shortened: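 Fluorescence polarization competition: GST-tagged CIB1 (1 uM final) preincubated with compound 15 min at room temperature, then FITC-labelled alphaIIb peptide (100 nM final) added. After 15 min at room temperature, polarization read at Ex 480/Em 540.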
row,Compound,Potency
1,CC(=O)OCC(=O)[C@@]12O[C@@H]1C[C@H]1[C@@H]3CC=C4C[C@@H](O)CC[C@]4(C)[C@H]3CC[C@@]12C,inactive
2,COc1ccc(NC(=O)C2C[C@H](C)CC[C@H]2C(C)C)cc1 (stereo partly drawn),inactive
3,CN(C)CC#CCCC(=O)C(O)(c1ccccc1)C1CCC1 (stereo not drawn),inactive
4,C=C1CCC2C(C)(C(=O)O)CCCC2(C)C1CCC1=CCOC1=O (stereo not drawn),inactive
5,O=C(NCCCNC(=O)c1ccc[nH]c1=O)c1cc(-c2ccccc2)on1,inactive
6,C=C1C(=O)OC2/C=C(\C)CC/C=C(\C=O)C(OC)C(OC(=O)C(C)CC)C12 (stereo not drawn),inactive
7,CC(O)C(C)n1ncn(-c2ccc(N3CCN(c4ccc(OCC5COC(Cn6cncn6)(c6ccc(Cl)cc6Cl)O5)cc4)CC3)cc2)c1=O (stereo not drawn),inactive
8,COc1ccc(CCc2nc3cc(-c4c(C)noc4C)ccc3n2CC(C)N2CCOCC2)cc1Cl (stereo not drawn),inactive
9,Cc1cc(F)c(C(=O)Nc2cccc(-c3nncn3C(C)C)n2)cc1-n1cnc(C2CC2)c1,inactive
10,CC1(C)CC[C@]2(C(=O)O)CC[C@]3(C)C(=CCC4[C@@]5(C)C[C@@H](O)[C@H](O)C(CO)(CO)C5CC[C@]43C)C2[C@@H]1O (stereo partly drawn),inactive
11,C=C(C)C1CCC2(C(=O)O)CCC3(C)C(CCC4C5(C)C(C=O)C(O)C(C)(C)C5CCC43C)C12 (stereo not drawn),inactive
12,CC(C)C[C@@H]1NC(=O)[C@@H](Cc2ccccc2)NC(=O)C(CCCCCC(=O)C2CO2)NC(=O)[C@@H]2CCCCN2C1=O (stereo partly drawn),inactive
13,COc1ccc2nccc(C(=O)CC[C@@H]3CCN(CC#Cc4cc(F)cc(F)c4F)C[C@@H]3C(=O)O)c2c1,inactive
